# Bioassay records as filed in PubChem BioAssay.
# An excerpt weighted towards active compounds, which were near 2.6% of everything screened.
# Cruzain Triton = cruzain (T. cruzi) inhibition with detergent; 200,000 tested, 0.43% active; Potency, µM, for inactives: max response, negative = inhibition, most hits filed as inhibitors; P25779; purified cruzain, Z-FR-AMC fluorescence, 0.01% Triton;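 also: plate controls were neutral wells for no effect and buffer without enzyme for full effect; nearly all actives have a fitted effect of over 40% in size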
# Target sequence (P25779 123-467 limits assumed): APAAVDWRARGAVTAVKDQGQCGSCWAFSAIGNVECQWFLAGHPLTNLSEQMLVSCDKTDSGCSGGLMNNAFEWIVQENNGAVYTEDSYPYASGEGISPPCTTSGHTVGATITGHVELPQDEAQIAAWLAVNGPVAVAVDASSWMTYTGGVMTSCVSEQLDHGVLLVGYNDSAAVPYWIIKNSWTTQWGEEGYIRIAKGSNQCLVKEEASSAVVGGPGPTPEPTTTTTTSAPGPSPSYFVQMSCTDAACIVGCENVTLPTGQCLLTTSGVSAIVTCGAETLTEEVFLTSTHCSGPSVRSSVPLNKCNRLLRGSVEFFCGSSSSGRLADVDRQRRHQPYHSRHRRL
#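 Compounds were screened in titration against cruzain (1.5 nM) with 0.01% Triton X-100 to counter colloidal aggregation. Activity was the AMC fluorescence increase over 60 s after adding 2 uM Z-FR-AMC at pH 5.5.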
# Cruzain noTriton = cruzain (T. cruzi) inhibition without detergent | 200,000 tested, 2.3% active | purified cruzain, Z-FR-AMC fluorescence, no detergent | Potency, µM, without a hit: max response, negative = inhibition, actives largely listed as inhibitors | P25779;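 also: plate controls were enzyme without inhibitor for no effect and buffer without enzyme for full effect; nearly all actives have a fitted effect of over 40% in size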
#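 Detergent-free condition (0.00005% Triton X-100) in acetate buffer pH 5.5 with DTT. 1.5 nM enzyme and compound were pre-mixed 15 min, then 2 uM Z-FR-AMC substrate added; reaction progress from fluorescence change between first and third reads (60 s).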
# An asterisk follows results filed as active; ? = inconclusive. Calls follow the shape of the dose curve; as a rule, active = well fitted curve in the direction sought with a large enough effect; inconclusive = small, poorly fitted or top-dose-only effect, or another doubt; inactive = no such curve, though single readings can be large; an effect the other way counts as inactive or inconclusive. Potency is read from the fitted curve at half-maximal effect.
SMILES,Cruzain Triton,Cruzain noTriton
CCOc1ccc(CC(=O)NCCc2csc(-c3ccc(C)cc3)n2)cc1,-6%,2%
Cc1ccc(C)c(CN2CCCN(Cc3ccc(F)cc3)S2(=O)=O)c1,-8%,-5%
CCOc1ccc(Br)cc1S(=O)(=O)Nc1ccc(NC(=O)c2ccccc2C)cc1,-2%,?
CCn1c(COc2ccc3c(c2)CCCC3)nnc1SCC(=O)Nc1nccs1,9%,7.9µM*
CCC1CN(C(=O)N2CCC(C(=O)NCCc3ccc(OC)cc3OC)CC2)c2cc(C)ccc2O1 (stereo not drawn),-1%,16%
Nc1nc(SCc2ccccc2Cl)nc2nc3c(cc12)CCCC3,-15%,4%
CCCOc1ccc(C(=O)Nc2ccc(N3CCN(C(C)=O)CC3)cc2)cc1,-3%,?
O=C(NC1CCCC1)c1ccc2c(c1)N(Cc1ccccc1Cl)C(=O)c1ccccc1S2,0%,?
O=C1OCCN1C(=O)[C@H]1[C@H](c2ccc(Cl)cc2)C(c2ccccc2)=NN1c1ccc(Br)cc1,-3%,11µM*
Cc1sc2ncnc(SCC(=O)NCC(C)C)c2c1C,-11%,-5%
Nc1c(C(=O)c2ccc3c(c2)OCO3)sc(Nc2ccccc2F)c1S(=O)(=O)c1ccccc1,-4%,?
O=C(CSc1nnc(-c2ccccc2)c(-c2ccccc2)n1)Nc1ncc(Cl)cc1Cl,-11%,32µM*
CCCN(CCC)c1nc(N)nc(-c2cc(Cl)ccc2OC)n1,-5%,?
O=C(COc1cccc2ccccc12)Nc1nc2ccccc2[nH]1,-13%,25µM*
COc1ccccc1/C=C/c1nc(C#N)c(N2CCN(C)CC2)o1,-29%,25µM*
Cc1nnc(-c2ccc(Oc3ccc(Br)cc3)c([N+](=O)[O-])c2)o1,-3%,4%
COc1cc2c(cc1NC(=O)C(C)N1CCN(S(=O)(=O)c3ccccc3[N+](=O)[O-])CC1)oc1ccccc12 (stereo not drawn),3%,0.79µM*
CC1(C)CC2CC(C)(CN2C(=O)COC(=O)CNC(=O)c2ccc(Cl)c(Cl)c2)C1 (stereo not drawn),7.9µM*,7.9µM*
Cc1c(C(=O)NCc2ccc3c(c2)OCO3)oc2ccc(S(=O)(=O)N3CCCC3)cc12,-1%,16µM*
O=C(Oc1ccc(N(Cc2cccs2)C2=NS(=O)(=O)c3ccccc32)cc1)c1ccc(Cl)cc1,-1%,32µM*
CCOc1ccccc1C(=O)N(Cc1ccco1)Cc1ccccc1F,-9%,3%
CCOC(=O)c1sc(NC(=O)c2ccc(CC)s2)nc1C,4%,16µM*
CCNc1ncc2nc(-c3cc(F)cc(F)c3)c(=O)n(Cc3cccs3)c2n1,2%,1%
CCn1nc(C)c(CCN(C)C(=O)Nc2cc(C)cc(C)c2)c1C,2%,-4%
COc1cccc2sc(NC(=O)CS(=O)(=O)c3ccc(C)cc3)nc12,-2%,?
SMILES,Cruzain Triton,Cruzain noTriton
Cc1ccc(CNc2nc(N)c([N+](=O)[O-])c(Nc3cccc(F)c3)n2)cc1,-1%,20µM*
CCOC(=O)Cn1c(=O)n(C2CCCCC2)c2nc(-c3ccc(Cl)cc3)nc(C(N)=O)c21,-1%,3%
N#Cc1cc(-c2ccccc2)nnc1Sc1ccc(F)cc1,0%,4%
CCCCOc1ccc(CNC(=O)Cc2ccc(NC(=O)N3CCSc4ncccc43)cc2)cc1,-3%,4%
CCCN(C(=O)Nc1cn(CC(C)C)c(=O)c2ccccc12)c1ccc(F)cc1,-7%,-5%
COc1ccc(Cn2c(C(=O)O)c(CNCc3ccc(SC)cc3)c3ccc(OC)cc32)cc1,-10%,4%
COc1ccc(CCNC(=O)c2cc3sccc3n2Cc2ccc(Cl)cc2)cc1OC,-5%,-6%
COc1ccc(-c2cc(C(N)=O)nc(N3CCCCCC3)n2)cc1,-4%,32µM*
COc1ccccc1C(=O)NC(=S)/C=C1/N(C)c2ccccc2C1(C)C,14µM*,25µM*
COc1cc2c(cc1NC(=S)Nc1cccc(C)c1)oc1ccccc12,-3%,32µM*
O=C(NCc1ccc(Cl)cc1Cl)c1cccc(N2CCCS2(=O)=O)c1,-10%,8%
COc1ccc(-c2cc3nc(-c4ccccc4)cc(N4CCC5(CC4)OCCO5)n3n2)cc1,22µM*,?
CCOC(=O)c1sc(NC(=O)CSc2nc(-c3ccco3)cc(C(F)(F)F)n2)c(C(=O)OC)c1C,1%,-9%
COc1ccc(C(=O)NNC(=S)NC(=O)c2cc(-c3ccccc3)nc3ccccc23)cc1,-1%,?
O=C(CCCn1c(=O)c2ccccc2n(CC(=O)Nc2cccc(C(F)(F)F)c2)c1=O)NCc1ccc2c(c1)OCO2,-2%,17%
CCOc1ccc2c(c1)NC(c1cccs1)=NC(c1ccc(F)cc1)=N2,-7%,?
CCn1c(=O)n(-c2ccc(F)cc2)c(=O)c2sc3ccccc3c21,-1%,12%
O=C(NCCc1ccccc1)C(=O)N/N=C/c1ccc2c(c1)OCO2,5%,20µM*
COc1ccc(Nc2c(-c3ccco3)nc3cccc(C)n23)cc1,-12%,-17%
CCCCNc1ccc(-c2nc(-c3ccco3)no2)cc1[N+](=O)[O-],-15%,?
COc1ccc(OCc2ccc(-c3nc(C#N)c(N4CCC(C(N)=O)CC4)o3)o2)cc1,-11%,?
COc1ccc(/C=N/OC/C(O)=C(\C#N)c2nc3ccccc3[nH]2)cc1OC,-5%,-6%
C=CCNC(=O)c1ccc(-c2nc(-c3ccc(Cl)cc3Cl)cs2)cc1,4%,-15%
COc1cccc(OC)c1-c1nn2c(-c3cc(-c4ccccc4)n[nH]3)nnc2s1,1.8µM*,20µM*
CCc1ccc(NC(=O)c2nn(-c3ccc(OC)cc3)c(=O)c3c2c2ccccc2n3C)cc1,-1%,-15%
SMILES,Cruzain Triton,Cruzain noTriton
O=C(CCN1C(=O)/C(=C/C=C/c2ccccc2)SC1=S)Nc1cccnc1,-4%,?
CC(Oc1ccc(Br)cc1)C(=O)Nc1ncn[nH]1 (stereo not drawn),1%,11%
CC1=C(/C=C/C(C)=C/C=C/C(C)=C\C=O)C(C)(C)CCC1,-6%,?
CCOc1ccc(NC(=O)N2CCN(Cc3cc(=O)n4nc(-c5ccc(OC)cc5)sc4n3)CC2)cc1,3%,-11%
COC(=O)c1cnn(-c2ccc(C(=O)Nc3ccc(C(C)=O)cc3)cc2)c1N,2%,21%
COCCN1CN=C(Nc2nc3ccccc3s2)NC1,?,16µM*
C=C(C)CSc1nnc([C@@H](N)Cc2c[nH]c3ccccc23)o1,-5%,2%
O=C(Nc1ccccc1)C1CCN(S(=O)(=O)c2ccc3[nH]c4c(c3c2)CCCCC4)CC1,-2%,16µM*
CCCN(CCC)c1nc(N)c(C#N)c(CC#N)c1C#N,-6%,-15%
O=C(NCCc1csc(-c2ccc(C(F)(F)F)cc2)n1)c1ccc(F)c(F)c1,-13%,27%
O=C1SC(SCc2ccccc2)=N/C1=C\c1ccco1,-7%,-4%
O=C(O)CCC[C@H](O)\C=C/C=C/C=C/[C@H](O)C/C=C\CCCCCO,5%,-10%
O=C(CSc1nc2c(c(=O)[nH]1)CCCC2)Nc1ccccc1C(F)(F)F,-3%,-2%
COc1ccc(C(=O)/C=C/c2cn(CC(O)CN3CCc4ccccc43)c3ccccc23)cc1 (stereo not drawn),-3%,6.3µM*
